Compound activity from PubChem BioAssay.
Most compounds without a hit are left out; they make up all but 9.5% or so of the library.
SARS PLpro yeast: SARS-CoV PLP inhibition in yeast | 0.19% of 330,000 active | AID 485353 | S. cerevisiae expressing SARS-CoV PLpro, growth rescue | Potency, µM (doses to about 32.9 µM), for inactives: at the highest dose activity, positive = growth rescue, most hits filed as activators; further: 0% is about no effect; nearly all actives have a fitted effect of over 55% in size
NS1 inh: inhibitors of influenza NS1 protein function; Potency, µM (series often up to 46.1 µM), inactives show at the top dose activity, positive = more growth; 0.4% of 270,000 active; AID 2326; further: actives are rising curves; nearly all actives have a fitted effect of over 50% in size
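Compounds were scored for reversing the slow growth caused by influenza A NS1 in S. cerevisiae, measured by optical density at 600 nm. Assay medium contained 2% galactose at pH 6.0; NS1-free yeast of the same strain were the positive control.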
RE007 growth inh: less growth of the S. pombe RE007 Vpr strain | S. pombe RE007 Vpr strain, BacTiter-Glo ATP luminescence, 24 h | Potency, µM (titrated, usually from 92.2 µM), inactives show at the top dose activity change, negative = less growth, usual class: inhibitors | 0.21% of 360,000 active | AID 651644; active means well fitted falling curve with a large enough effect; inconclusive means small, poorly fitted or top-dose-only effect; inactive means no such curve, though single readings can be large or run the other way; further: on the % scale 0 is the no-effect control and ±100 the full control effect; nearly all actives have a fitted effect of over 50% in size
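Fission yeast strain RE007, carrying one chromosomally integrated HIV-1 vpr copy, was seeded at OD 0.01 in PMG+AL medium with 23 nL pinned compound. After 24 h at 30 °C and 99% humidity, viability was read by BacTiter-Glo luminescence.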
Pf growth 96h: P. falciparum growth inhibition at 96 hours. P. falciparum luciferase reporter growth, 96 h. Potency, µM (series often up to 28.7 µM), for inactives: top-dose activity change, negative = inhibition, hits mostly inhibitors. 6.9% of 320,000 active; active means well fitted inhibition curve with a large enough effect; inconclusive means small, poorly fitted or top-dose-only effect, or another doubt; inactive means no such curve, though single readings can be large or run the other way; further: on the % scale 0 is the no-effect control and ±100 the full control effect
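Infected RBCs, 2% Hct / 0.05% parasitemia final; luciferase-reporter P. falciparum; cpd 96 h, 37 C, 5% CO2; luciferase detection reagent; luminescence.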
Pf growth 48h: inhibits P. falciparum growth in the first generation, 48 h; Potency, µM (doses to about 28.7 µM), without a hit: at the highest dose activity change, negative = inhibition, usual class: inhibitors; 5.9% of 310,000 active; P. falciparum luciferase growth in erythrocytes, 48 h; active means well fitted inhibition curve with a large enough effect; inconclusive means small, poorly fitted or top-dose-only effect, or another doubt; inactive means no such curve, though single readings can be large or run the other way; further: on the % scale 0 is the no-effect control and ±100 the full control effect
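Luciferase-expressing parasites in RBCs, 2% Hct / 0.1% parasitemia final; RPMI 1640 + 0.5% Albumax; 37 C, 5% CO2, one generation; luminescence read-out, lower signal = inhibition.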
The depositor's hits bear a star; ? = inconclusive; · = no result given. Unless noted, the call rests on the fitted dose curve. Potency means the concentration at half of the fitted maximal effect.

SMILES | SARS PLpro yeast | NS1 inh | RE007 growth inh | Pf growth 96h | Pf growth 48h
O=C(O)c1cccc(S(=O)(=O)Nc2ccc(O)c(Sc3nc4ccccc4s3)c2)c1 | 2% | 5% | 13% | ? | 86%
Cc1ccc(C(=O)N[C@H](C(=O)Nc2cccc(S(=O)(=O)N3CCOCC3)c2)C(C)C)cc1 | · | · | 13% | · | ·
CCCCCC(=O)N1CC2(CC(c3cccc(NC(=O)COc4ccc(Cl)cc4)c3)=NO2)C[C@@H]1C(N)=O (stereo partly specified) | 5% | 0% | -10% | 13µM* | 10µM*
CC(C)C(=O)NC(c1cccc([N+](=O)[O-])c1)c1c(O)ccc2ccccc12 (stereo unspecified) | 1% | 4% | 2% | 2% | 4.7µM*
COc1cc(Cl)c(C)cc1NC(=O)c1cc(S(=O)(=O)N(C)C)ccc1N1CCCC1 | -17% | 17% | -8% | 2.3µM* | 4.7µM*
CC1Cc2c([nH]c3ccccc23)C(=O)N1 (stereo unspecified) | -4% | -7% | -1% | 9.3µM* | 9%
Cn1c(Cn2c(=O)sc3ccccc32)nnc1SCC(=O)N1CCCc2ccccc21 | 7% | -8% | 3% | ? | ?
COc1ccc(Nc2c3c(nc4c(-c5ccccc5)c(C)nn24)CCC3)cc1 | -31% | 17% | 49% | 5.9µM* | 13µM*
CCOC(=O)[C@@H](C)NS(=O)(=O)N(Cc1ccccc1)[C@H](C(=O)OC)C(C)C | 3% | · | 2% | 18% | -23%
Cc1cccc(N2CCN(S(=O)(=O)c3cc(-c4cc(C)no4)ccc3C)CC2C)c1 (stereo unspecified) | 6% | 12% | -10% | 47% | ?
COc1ccc(-n2c(=O)c(CCC(=O)N3CCC(C)CC3)nc3ccccc32)cc1 | 2% | · | -7% | ? | 9.3µM*
CCCC(=O)NC(c1ccccc1)c1c(O)ccc2ccccc12 (stereo unspecified) | 2% | 8% | 7% | 11% | 0%
Cc1ccc(C(=O)Nc2nc(-c3ccccn3)cs2)s1 | -26% | · | ? | ? | 0.41µM*
COc1ccc(CN2CC(=O)N(c3ccc(C)cc3C)C2=S)cc1OC | 1% | · | 10% | ? | ?
CC(NC(=O)NC(N)=O)(C(F)(F)F)C(F)(F)F | -2% | 4% | -5% | 7.4µM* | 23%
O=C1CCCN1c1nccs1 | 2% | · | 1% | 6% | 7%
COc1ccc(Br)cc1CNC(=O)C1CCCN(S(=O)(=O)N2CCC(C)CC2)C1 (stereo unspecified) | · | · | 1% | · | ·
O=C(NCCN1CCCCC1)c1ccc(Oc2cc(Cl)cc(Cl)c2)o1 | 0% | 7% | 2% | 4.7µM* | 7.4µM*
N#CCCN1CCN(S(=O)(=O)c2ccc(S(=O)(=O)N3CCCCCC3)cc2)CC1 | -1% | 0% | 0% | 170% | 3%
COc1ccc(S(=O)(=O)N2CCCCC2)cc1NC(=O)CCNC(=O)c1ccco1 | -5% | · | -7% | ? | 9.3µM*
CCCCCCN1C[C@@H](O)[C@H](n2cc(COC(=O)c3ccccc3)nn2)C[C@@H]1c1ccc(C)cc1 | · | · | 0% | · | ·
Cc1ccc2cc(C)c3nnc(SCC(=O)N4CCN(C(=O)c5ccco5)CC4)n3c2c1 | 1% | -4% | -2% | · | 13µM*
O=C(Nc1ccccc1)c1ccccc1OCC(O)CN1C(=O)c2ccccc2S1(=O)=O (stereo unspecified) | -2% | -34% | 0% | 14% | -10%
COC(CNC(=O)CN1CCN(Cc2ccccc2F)C1=O)OC | 1% | -1% | 13% | ? | ?
O=[N+]([O-])c1ccc(/C=N/Nc2nc(N3CCCCCC3)nc(N3CCCCCC3)n2)o1 | -48% | 2% | -12% | ? | 5.2µM*
CCN(CCCNC(=O)c1cn(CC)c2ccc(S(=O)(=O)N(C)C)cc2c1=O)c1cccc(C)c1 | -1% | -33% | -18% | 170% | ?
O=C(Nc1ccc(F)cc1)c1cc(-c2ccncc2)nc2c(Cl)cccc12 | 3% | -9% | 2% | 22% | 2.1µM*
CSc1ccccc1OCc1cc(C(=O)NC(C)Cc2cccc(C)n2)no1 (stereo unspecified) | 1% | -30% | 3% | ? | 10µM*
CCOc1cc(N2CCOCC2)c(OCC)cc1NC(=O)c1ccc(=O)n(Cc2ccccc2)n1 | 2% | -7% | · | ? | 5%
CCN1CCc2nc3ccccc3c(C(=O)Nc3ccc(F)cc3)c2C1 | -1% | -3% | -13% | ? | 2.1µM*
